In PubChem BioAssay (NCI):
This is part of a sample that, as a whole, favours compounds with a hit. Of some 83,000 tested, about 20% had one in any assay.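 Activity criterion: percent growth below 10, measured after cells in 96-well plates were exposed to a single compound concentration for 48 hours.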 A number with no mark means an inactive call. The source made the active and inactive calls.

Tested on: HL-60(TB) leukemia
Test: NCI-60 one-dose screen, 48 h (100 = growth as untreated, 0 = no growth, -100 = all killed)
Conditions: 10 µM unless noted

| SMILES | growth |
| --- | --- |
| Cc1[nH]nc(C(N)=O)c1[N+](=O)[O-] | 129% |
| C#C[C@]1(O)CC[C@H]2[C@@H]3CC=C4c5nc(Nc6ncccn6)sc5CC[C@]4(C)[C@H]3CC[C@@]21C | 60.4% |
| C=C1C(=O)O[C@H]2[C@H]1CC/C(COC(=O)/C=C\C(=O)NCc1ccc(Cn3c(=O)sn(CCCCl)c3=O)cc1)=C\CC[C@@]1(C)O[C@@H]21 | 10.8% |
| CCN(CC)CCNC(=O)c1ccc(NC(C)=O)cc1 | 110% |
| O=C(CCCCCCCn1cc(-c2cccnc2)nn1)Nc1ccccc1-c1ccccc1 | 45.7% |
| O=C1CSC(c2c(F)cccc2Cl)N1NC(=O)C(O)(c1ccccc1)c1ccccc1 (configuration not stated) | 98.3% |
| Nc1ncnc2c1ncn2C1OC(CO)C2OC21 (configuration not stated) | 114% |
| O=C1NC(=O)C(Cn2cnc3ccccc32)N1 (configuration not stated) | 95.8% |
| COc1ccc(N2C(=O)C3c4[nH]c5ccc(OCc6ccccc6)cc5c4C4CCC(C(C)C)CC4C3C2=O)cc1 (configuration not stated) | 68.9% |
| CN1CCN(CCOc2ccc(-c3cnc4c(-c5ccc(C(F)(F)F)cc5)cnn4c3)cc2)CC1 | -32.5% (active) |
| COc1ccccc1CNCCCCCCCCCCCCN1C(=O)c2ccc3c4c(ccc(c24)C1=O)C(=O)N(CCCCCCCCCCCCNCc1ccccc1OC)C3=O | 85.8% |
| Cc1oc2c(Cc3ccc(NC(=O)c4ccc(Cl)cc4)cc3)ncnc2c1C(=O)NO | 87.9% |
| CCOC(=O)N1CCc2c(sc3nc4nc[nH]n4c(=O)c23)C1 | 103% |
| Nc1nc2ccc3[nH]ncc3c2c2c1CCCC2 | -23.4% (active) |
| CCOc1cccc(/C=N/NC(=O)C(=O)Nc2cccc(C(F)(F)F)c2)c1O | 11.2% |
| OC(c1cc(-c2cccc(Cl)c2)nc2ccccc12)C1CCCCN1 (configuration not stated) | -63.1% (active) |
| O=C(Nc1ccc(-n2cc(-c3ccncc3)c(-c3ccc(Cl)c(O)c3)n2)cc1)Nc1cc(C(F)(F)F)cc(C(F)(F)F)c1 | 2.94% (active) |
| N#Cc1nc(-c2ccc(F)cc2)oc1S(=O)(=O)N1CCCCC1 | 32.4% |
| COc1ccc(C2CC(n3ccnc3)c3cc(OC)c(OC)c(OC)c32)cc1O (configuration not stated) | 83.6% |

| SMILES | growth |
| --- | --- |
| O=C1SCN(Cc2ccccc2)CN1Cc1ccccc1 | 70.7% |
| [2H]C([2H])([2H])Oc1ccc(/C=C/C(=O)/C=C(/C=C/c2ccc(OC([2H])([2H])[2H])c(OC([2H])([2H])[2H])c2OC([2H])([2H])[2H])OB(F)F)c(OC([2H])([2H])[2H])c1OC([2H])([2H])[2H] | 52.3% |
| NC(=O)c1cc(Br)ccc1NC(=O)/C=C/c1ccccc1 | -22.9% (active) |
| COc1cc2oc(-c3cccc(C(=O)Nc4ccc(C)cc4)c3)cc(=O)c2c(OC)c1OC | 7.26% (active) |
| Cn1cc(-c2csc(-c3cn(CCOC(N)=O)c4ccccc34)n2)c2cccnc21 | 86.9% |
| CC(C)CCC[C@@H](C)[C@H]1CC[C@H]2[C@@H]3CC[C@H]4C/C(=N/O)CC[C@]4(C)[C@H]3CC[C@]12C | 104% |
| COc1ccc(C(=O)N2NC(=O)/C(=C/c3cn(-c4ccccc4)nc3-c3ccccc3)N=C2c2ccccc2)cc1 | 103% |
| N#Cc1ccc(OC(=O)Nc2c(Cl)cc(Cl)cc2Cl)cc1 | 102% |
| Cc1nc2sc(C(=O)Nc3cccc4c3OCCO4)c(N)c2cc1C(C)O (configuration not stated) | 8.35% (active) |
| CCOC(=O)c1c(N)sc2cc(O)ccc12 | 94.1% |
| CCO/C=N/C1=C(C#N)C(c2ccc(F)cc2)c2sc3c(F)cccc3c2O1 (configuration not stated) | 6.35% (active) |
| CC(C)=CCC[C@H](C)c1ccc(C)c2c1OCN(CCO)C2 | 90.8% |
| Cc1cc2nc3c4ccc(Br)cc4n(CCN(C)C)c3nc2cc1C | 3.73% (active) |
| Nc1ncnc2c1CN(Cc1ccccc1)CC2 | 105% |
| CCS(=O)(=O)Nc1cccc(Nc2c3cccc(C)c3nc3c(C)cccc23)c1OC | -16.4% (active) |
| CNC(=O)c1cnc(C)nc1-c1cc(C(C)(C)C)c(O)c(C(C)(C)C)c1 | 91.1% |
| COc1ccc(C2CC(c3cccc(Nc4ccncc4)c3)=NN2c2ccccc2)cc1 (configuration not stated) | -32.8% (active) |
| CN(C)C/C=C/C(=O)Nc1cc2c(Nc3cccc(Cl)c3F)ncnc2cc1OCCOC(F)F | 43.2% |
